Holding throughout (assay): DAPPL (digital affinity profiling via proximity ligation, sequencing); 10 mM Tris-HCl pH 7.5, 50 mM NaCl, 1 mM DTT, 4% glycerol, room temperature, 30 min; GST-TFs on glutathione beads, 16-mer random dsDNA library, 0.1% formaldehyde crosslink after washing; high values mean tight binding
For one assay, the target named is T1, FEV (Homo sapiens, UniProt Q99581 1-238).
T1 sequence: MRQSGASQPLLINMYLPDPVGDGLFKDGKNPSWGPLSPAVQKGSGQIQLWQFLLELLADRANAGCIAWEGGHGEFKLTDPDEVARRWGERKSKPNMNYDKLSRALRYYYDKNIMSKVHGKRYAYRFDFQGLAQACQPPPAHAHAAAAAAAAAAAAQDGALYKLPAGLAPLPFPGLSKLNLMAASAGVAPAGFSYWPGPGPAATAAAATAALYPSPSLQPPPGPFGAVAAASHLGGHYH
The note with it: protein: recombinant; tags: N-terminal GST; dsDNA, one strand shown. Summed up: (§1)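 Yeast served to express human transcription factors as GST fusions, which were then captured on glutathione beads and labelled with DNA barcodes. Pooled with a tag-only sample, they were incubated with 200 nmole of a 16-mer random double-stranded DNA library for 30 min at room temperature in Tris/NaCl/DTT/glycerol buffer, washed, crosslinked with 0.1% formaldehyde, ligated by proximity, amplified by PCR and sequenced. Dividing each hexamer's read frequency for a factor by its frequency for the tag-only sample gives the binding signal.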

Another assay deals with ETV5 (Homo sapiens, UniProt P41161 1-510). Conditions: protein: recombinant; tags: N-terminal GST; dsDNA, one strand shown. Summed up: as §1
The target of a further assay is HSF1 (Homo sapiens, UniProt Q00613 1-529). Conditions: protein: recombinant; tags: N-terminal GST; chain copies: 3; dsDNA, one strand shown. Put shortly:
as §1

In the next assay the target is T2, SPIC (Homo sapiens, UniProt Q8N5J4 1-248).
T2 sequence: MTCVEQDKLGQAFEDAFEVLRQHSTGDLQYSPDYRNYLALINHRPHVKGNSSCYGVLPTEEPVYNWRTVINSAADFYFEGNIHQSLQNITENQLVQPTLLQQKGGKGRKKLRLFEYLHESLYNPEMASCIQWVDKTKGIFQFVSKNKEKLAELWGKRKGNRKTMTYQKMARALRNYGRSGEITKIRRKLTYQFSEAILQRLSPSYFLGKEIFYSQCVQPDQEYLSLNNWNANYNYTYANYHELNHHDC
Conditions: protein: recombinant; tags: N-terminal GST; dsDNA, one strand shown. Put shortly:
as §1

Another assay concerns the target ELF4 (Homo sapiens, UniProt Q99607 1-663). Conditions: protein: recombinant; tags: N-terminal GST; dsDNA, one strand shown. Summed up: as §1
A further assay concerns the target T3, ELK4 (Homo sapiens, UniProt P28324-2 1-405).
T3 sequence: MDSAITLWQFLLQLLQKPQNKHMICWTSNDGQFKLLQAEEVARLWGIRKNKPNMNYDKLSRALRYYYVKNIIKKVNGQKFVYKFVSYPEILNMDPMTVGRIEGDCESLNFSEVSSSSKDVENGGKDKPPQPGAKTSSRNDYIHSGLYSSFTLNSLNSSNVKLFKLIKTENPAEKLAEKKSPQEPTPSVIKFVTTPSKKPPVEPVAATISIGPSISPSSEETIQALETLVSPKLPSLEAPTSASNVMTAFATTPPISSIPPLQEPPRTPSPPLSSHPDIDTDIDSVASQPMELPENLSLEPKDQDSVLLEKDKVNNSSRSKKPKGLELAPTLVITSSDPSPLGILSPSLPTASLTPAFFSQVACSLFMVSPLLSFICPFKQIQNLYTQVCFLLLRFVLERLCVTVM
Conditions: protein: recombinant; tags: N-terminal GST; dsDNA, one strand shown. Put shortly:
as §1

The target in the next assay is T4, ETV2 (Homo sapiens, UniProt O00321 1-342).
T4 sequence: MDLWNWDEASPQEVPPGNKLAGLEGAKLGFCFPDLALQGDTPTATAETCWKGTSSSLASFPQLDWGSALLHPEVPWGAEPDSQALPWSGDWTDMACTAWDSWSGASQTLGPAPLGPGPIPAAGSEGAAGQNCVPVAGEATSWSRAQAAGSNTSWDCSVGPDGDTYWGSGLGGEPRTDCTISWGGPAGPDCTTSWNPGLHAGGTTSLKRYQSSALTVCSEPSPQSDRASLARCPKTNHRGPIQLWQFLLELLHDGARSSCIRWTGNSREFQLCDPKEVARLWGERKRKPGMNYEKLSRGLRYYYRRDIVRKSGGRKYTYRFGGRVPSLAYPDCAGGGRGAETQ
The note with it: protein: recombinant; tags: N-terminal GST; dsDNA, one strand shown. Summed up: as §1

The target in another assay is T5, ELF3 (Homo sapiens, UniProt P78545 1-371).
T5 sequence: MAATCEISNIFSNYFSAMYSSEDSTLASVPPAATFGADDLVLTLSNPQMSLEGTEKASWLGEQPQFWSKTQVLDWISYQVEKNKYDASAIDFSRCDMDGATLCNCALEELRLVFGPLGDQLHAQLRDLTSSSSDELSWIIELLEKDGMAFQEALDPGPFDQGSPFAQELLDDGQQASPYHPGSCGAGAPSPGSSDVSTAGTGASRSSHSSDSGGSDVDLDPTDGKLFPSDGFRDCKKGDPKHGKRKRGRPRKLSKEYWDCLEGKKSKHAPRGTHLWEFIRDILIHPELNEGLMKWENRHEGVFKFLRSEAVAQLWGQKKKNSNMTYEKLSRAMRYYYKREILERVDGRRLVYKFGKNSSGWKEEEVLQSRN
Conditions: protein: recombinant; tags: N-terminal GST; dsDNA, one strand shown. Summed up: as §1

In another assay the target is CRX (Homo sapiens, UniProt O43186 1-299). Conditions: protein: recombinant; tags: N-terminal GST; dsDNA, one strand shown. Summed up: as §1
A further assay deals with ETV1 (Homo sapiens, UniProt P50549 1-477). Conditions: protein: recombinant; tags: N-terminal GST; dsDNA, one strand shown. Put shortly:
as §1

For the next assay, the target named is T6, ERF (Homo sapiens, UniProt P50548 1-548).
T6 sequence: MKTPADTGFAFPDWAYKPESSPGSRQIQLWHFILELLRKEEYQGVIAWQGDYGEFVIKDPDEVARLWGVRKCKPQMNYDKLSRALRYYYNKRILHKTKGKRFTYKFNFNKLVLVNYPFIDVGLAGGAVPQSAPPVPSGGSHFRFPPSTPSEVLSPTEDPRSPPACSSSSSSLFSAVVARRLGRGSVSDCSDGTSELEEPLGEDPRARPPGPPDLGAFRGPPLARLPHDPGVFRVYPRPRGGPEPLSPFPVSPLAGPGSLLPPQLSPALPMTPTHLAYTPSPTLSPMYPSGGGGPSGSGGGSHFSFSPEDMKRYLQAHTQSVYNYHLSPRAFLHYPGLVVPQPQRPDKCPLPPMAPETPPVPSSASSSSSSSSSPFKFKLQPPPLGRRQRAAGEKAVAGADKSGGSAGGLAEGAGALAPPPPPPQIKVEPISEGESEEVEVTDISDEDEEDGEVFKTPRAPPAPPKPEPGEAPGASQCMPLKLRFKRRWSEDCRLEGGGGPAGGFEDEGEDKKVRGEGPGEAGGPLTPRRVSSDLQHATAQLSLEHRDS
Conditions: protein: recombinant; tags: N-terminal GST; dsDNA, one strand shown. Put shortly: as §1

Another assay addresses T7, ETV3L (Homo sapiens, UniProt Q6ZN32 1-361).
T7 sequence: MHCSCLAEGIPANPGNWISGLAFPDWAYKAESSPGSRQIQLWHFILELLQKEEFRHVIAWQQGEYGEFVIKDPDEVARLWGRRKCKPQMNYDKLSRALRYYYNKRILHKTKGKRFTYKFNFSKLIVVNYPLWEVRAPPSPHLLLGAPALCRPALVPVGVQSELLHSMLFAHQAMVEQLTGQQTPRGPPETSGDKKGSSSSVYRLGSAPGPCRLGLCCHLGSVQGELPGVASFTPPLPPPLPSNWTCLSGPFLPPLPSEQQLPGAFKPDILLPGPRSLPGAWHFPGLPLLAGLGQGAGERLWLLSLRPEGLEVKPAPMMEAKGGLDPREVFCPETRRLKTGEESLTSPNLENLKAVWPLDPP
The note with it: protein: recombinant; tags: N-terminal GST; dsDNA, one strand shown. Summed up:
as §1

For another assay, the target named is T8, ETS2 (Homo sapiens, UniProt P15036 1-469).
T8 sequence: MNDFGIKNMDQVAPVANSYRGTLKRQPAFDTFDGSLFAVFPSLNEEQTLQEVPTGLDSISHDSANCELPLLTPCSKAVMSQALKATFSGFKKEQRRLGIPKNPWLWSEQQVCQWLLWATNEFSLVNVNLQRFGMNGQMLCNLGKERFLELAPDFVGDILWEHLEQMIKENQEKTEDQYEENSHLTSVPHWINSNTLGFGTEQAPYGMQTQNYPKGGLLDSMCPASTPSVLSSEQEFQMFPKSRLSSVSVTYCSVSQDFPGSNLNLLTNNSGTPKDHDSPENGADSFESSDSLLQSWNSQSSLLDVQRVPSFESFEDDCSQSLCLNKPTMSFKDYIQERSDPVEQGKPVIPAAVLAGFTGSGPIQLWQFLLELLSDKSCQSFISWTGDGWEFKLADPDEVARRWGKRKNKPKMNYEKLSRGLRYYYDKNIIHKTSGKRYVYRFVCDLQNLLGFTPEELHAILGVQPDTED
Conditions: protein: recombinant; tags: N-terminal GST; dsDNA, one strand shown. Put shortly:
as §1

Another assay addresses T9, SPDEF (Homo sapiens, UniProt O95238 1-335).
T9 sequence: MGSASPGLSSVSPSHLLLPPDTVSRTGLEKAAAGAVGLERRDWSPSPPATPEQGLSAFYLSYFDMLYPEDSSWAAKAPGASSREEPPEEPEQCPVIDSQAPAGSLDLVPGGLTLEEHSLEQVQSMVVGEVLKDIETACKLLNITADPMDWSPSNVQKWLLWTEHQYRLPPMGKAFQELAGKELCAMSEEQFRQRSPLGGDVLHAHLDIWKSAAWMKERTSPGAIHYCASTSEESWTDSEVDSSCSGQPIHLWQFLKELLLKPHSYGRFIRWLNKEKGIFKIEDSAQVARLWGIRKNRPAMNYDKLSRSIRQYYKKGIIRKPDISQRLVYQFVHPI
The note with it: protein: recombinant; tags: N-terminal GST; dsDNA, one strand shown. Summed up: as §1

Another assay has as its target T10, ETV7 (Homo sapiens, UniProt Q9Y603 1-341).
T10 sequence: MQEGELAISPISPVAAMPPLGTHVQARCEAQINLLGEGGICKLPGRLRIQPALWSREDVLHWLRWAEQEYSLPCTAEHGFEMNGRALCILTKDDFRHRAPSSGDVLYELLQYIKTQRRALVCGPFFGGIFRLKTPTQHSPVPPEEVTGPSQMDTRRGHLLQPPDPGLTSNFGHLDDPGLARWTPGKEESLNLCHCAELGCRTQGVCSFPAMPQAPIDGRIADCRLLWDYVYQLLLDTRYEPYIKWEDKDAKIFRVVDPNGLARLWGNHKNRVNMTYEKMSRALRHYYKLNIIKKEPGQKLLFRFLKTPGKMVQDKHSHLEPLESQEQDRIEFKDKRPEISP
Conditions: protein: recombinant; tags: N-terminal GST; dsDNA, one strand shown. Summed up:
as §1

The next assay addresses T11, ELF5 (Homo sapiens, UniProt Q9UKW6-2 1-255).
T11 sequence: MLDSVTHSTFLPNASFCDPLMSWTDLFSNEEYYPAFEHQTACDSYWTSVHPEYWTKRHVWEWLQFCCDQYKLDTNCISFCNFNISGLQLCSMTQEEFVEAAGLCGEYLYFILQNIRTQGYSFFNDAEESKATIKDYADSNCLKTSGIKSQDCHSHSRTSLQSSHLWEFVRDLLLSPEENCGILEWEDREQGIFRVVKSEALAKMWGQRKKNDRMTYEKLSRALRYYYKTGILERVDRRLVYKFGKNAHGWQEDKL
The note with it: protein: recombinant; tags: N-terminal GST; dsDNA, one strand shown. Put shortly: as §1

Another assay concerns the target T12, ETV3 (Homo sapiens, UniProt P41162-2 1-143).
T12 sequence: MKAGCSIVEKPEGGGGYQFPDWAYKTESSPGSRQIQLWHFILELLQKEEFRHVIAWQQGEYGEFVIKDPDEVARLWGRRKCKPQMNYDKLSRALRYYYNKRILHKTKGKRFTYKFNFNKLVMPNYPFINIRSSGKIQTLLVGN
The note with it: protein: recombinant; tags: N-terminal GST; dsDNA, one strand shown. Summed up:
as §1

A further assay concerns the target ETV6 (Homo sapiens, UniProt P41212 1-452). The note with it: protein: recombinant; tags: N-terminal GST; dsDNA, one strand shown. Summed up: as §1

This passage reports binding signal results from PMC7862700, “An all-to-all approach to the identification of sequence-specific readers for epigenetic DNA modifications on cytosine”.

Chain of HSF1 (Q00613 whole entry): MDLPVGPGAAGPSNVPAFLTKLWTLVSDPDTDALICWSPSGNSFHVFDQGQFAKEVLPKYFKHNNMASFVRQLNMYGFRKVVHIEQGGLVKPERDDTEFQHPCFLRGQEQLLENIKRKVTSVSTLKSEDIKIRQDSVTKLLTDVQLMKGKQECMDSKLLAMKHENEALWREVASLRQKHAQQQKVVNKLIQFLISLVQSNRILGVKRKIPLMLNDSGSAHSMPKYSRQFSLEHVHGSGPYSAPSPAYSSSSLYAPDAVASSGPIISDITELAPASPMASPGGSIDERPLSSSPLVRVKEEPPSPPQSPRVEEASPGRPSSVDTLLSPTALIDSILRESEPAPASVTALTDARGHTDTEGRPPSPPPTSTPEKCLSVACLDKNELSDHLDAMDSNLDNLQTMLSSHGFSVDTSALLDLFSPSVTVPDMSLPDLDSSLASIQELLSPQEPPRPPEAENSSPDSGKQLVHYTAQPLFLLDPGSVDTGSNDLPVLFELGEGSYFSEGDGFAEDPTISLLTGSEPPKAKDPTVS
Chain of ELF4 (Q99607 whole entry): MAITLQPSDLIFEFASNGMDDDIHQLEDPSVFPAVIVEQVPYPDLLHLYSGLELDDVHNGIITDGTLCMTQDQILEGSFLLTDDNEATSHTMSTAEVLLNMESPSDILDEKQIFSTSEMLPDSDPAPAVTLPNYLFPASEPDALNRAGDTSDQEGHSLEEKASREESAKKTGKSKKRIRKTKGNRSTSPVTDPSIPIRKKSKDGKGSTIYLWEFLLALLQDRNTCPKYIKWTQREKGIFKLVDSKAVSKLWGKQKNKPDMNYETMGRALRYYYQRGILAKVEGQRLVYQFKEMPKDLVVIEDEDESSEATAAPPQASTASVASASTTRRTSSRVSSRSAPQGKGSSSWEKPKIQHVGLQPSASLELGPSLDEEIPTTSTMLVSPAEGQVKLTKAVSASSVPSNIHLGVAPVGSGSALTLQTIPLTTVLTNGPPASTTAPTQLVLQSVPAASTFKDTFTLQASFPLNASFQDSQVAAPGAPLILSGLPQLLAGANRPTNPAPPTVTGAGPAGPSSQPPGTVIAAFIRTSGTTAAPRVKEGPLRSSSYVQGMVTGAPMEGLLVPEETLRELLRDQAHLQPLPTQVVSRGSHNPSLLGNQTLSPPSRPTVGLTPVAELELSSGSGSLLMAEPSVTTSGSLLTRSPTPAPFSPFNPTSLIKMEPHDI
Chain of ETV5 (P41161 whole entry): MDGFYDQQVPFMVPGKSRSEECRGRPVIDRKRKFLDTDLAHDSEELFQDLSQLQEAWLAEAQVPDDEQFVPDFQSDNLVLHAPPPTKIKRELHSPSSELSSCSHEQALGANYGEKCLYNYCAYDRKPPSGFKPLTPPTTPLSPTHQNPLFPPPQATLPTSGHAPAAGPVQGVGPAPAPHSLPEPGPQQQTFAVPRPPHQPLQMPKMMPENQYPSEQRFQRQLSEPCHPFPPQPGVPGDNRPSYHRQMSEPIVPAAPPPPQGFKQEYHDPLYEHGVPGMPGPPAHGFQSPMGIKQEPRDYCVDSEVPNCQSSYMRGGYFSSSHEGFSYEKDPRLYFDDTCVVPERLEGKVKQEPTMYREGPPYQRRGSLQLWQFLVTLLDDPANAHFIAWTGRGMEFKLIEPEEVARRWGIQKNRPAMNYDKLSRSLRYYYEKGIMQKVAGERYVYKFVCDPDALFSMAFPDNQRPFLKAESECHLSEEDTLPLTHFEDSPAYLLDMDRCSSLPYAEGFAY
Chain of ETV1 (P50549 whole entry): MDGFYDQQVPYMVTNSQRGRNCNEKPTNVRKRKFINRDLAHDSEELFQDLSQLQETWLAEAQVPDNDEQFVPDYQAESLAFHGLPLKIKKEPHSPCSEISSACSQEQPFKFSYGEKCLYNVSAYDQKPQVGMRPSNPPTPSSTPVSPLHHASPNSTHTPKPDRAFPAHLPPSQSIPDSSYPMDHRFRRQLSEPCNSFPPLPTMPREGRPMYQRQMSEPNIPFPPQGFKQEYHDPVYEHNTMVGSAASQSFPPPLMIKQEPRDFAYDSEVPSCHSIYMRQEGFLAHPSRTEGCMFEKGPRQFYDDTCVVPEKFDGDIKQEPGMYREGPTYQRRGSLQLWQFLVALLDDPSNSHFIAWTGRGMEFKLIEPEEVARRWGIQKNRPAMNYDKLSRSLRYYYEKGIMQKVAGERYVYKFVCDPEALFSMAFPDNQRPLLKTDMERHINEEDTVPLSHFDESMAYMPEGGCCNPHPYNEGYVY
Chain of ETV6 (P41212 whole entry): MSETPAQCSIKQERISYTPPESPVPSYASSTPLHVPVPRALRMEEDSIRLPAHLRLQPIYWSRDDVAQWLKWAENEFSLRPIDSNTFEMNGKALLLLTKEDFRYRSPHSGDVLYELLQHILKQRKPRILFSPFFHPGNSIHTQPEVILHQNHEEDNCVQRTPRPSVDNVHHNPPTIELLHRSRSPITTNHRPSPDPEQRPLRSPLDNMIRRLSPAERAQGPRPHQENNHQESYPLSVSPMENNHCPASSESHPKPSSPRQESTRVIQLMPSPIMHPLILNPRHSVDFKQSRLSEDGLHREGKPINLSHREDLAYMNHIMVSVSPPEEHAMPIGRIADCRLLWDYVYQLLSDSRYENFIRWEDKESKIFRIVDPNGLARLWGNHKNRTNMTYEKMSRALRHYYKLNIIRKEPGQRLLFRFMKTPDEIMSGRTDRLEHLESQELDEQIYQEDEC
Chain of CRX (O43186 whole entry): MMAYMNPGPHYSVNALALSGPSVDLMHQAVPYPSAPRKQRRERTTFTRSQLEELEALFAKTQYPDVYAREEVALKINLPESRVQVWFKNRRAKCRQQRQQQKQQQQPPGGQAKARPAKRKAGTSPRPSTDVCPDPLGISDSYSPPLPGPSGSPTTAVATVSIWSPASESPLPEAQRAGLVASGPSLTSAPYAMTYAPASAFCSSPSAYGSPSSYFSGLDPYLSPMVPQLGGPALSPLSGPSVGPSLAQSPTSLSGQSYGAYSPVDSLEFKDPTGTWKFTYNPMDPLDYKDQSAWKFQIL

On to CTCGCA, for which the binding signal was 1.32 fold enrichment (6-mer frequency, TF over GST control) with FEV; 1.19 fold enrichment (6-mer frequency, TF over GST control) in the assay with ETV5; 1.61 fold enrichment (6-mer frequency, TF over GST control) with HSF1; 1.43 fold enrichment (6-mer frequency, TF over GST control) with SPIC; 1.26 fold enrichment (6-mer frequency, TF over GST control) with ELF4; 1.29 fold enrichment (6-mer frequency, TF over GST control) in the assay with ELK4. Besides, the binding signal was 1.34 fold enrichment (6-mer frequency, TF over GST control) in the assay with ETV2; 1.26 fold enrichment (6-mer frequency, TF over GST control) in the assay with ELF3; 1.2 fold enrichment (6-mer frequency, TF over GST control) with CRX; 1.26 fold enrichment (6-mer frequency, TF over GST control) with ETV1; 1.26 fold enrichment (6-mer frequency, TF over GST control) in the assay with ERF; 1.3 fold enrichment (6-mer frequency, TF over GST control) with ETV3L. For the same sequence, the binding signal in the assay with ETS2 was 1.35 fold enrichment (6-mer frequency, TF over GST control); with SPDEF, 1.2 fold enrichment (6-mer frequency, TF over GST control); with ETV7, 1.23 fold enrichment (6-mer frequency, TF over GST control); in the assay with ELF5, 1.15 fold enrichment (6-mer frequency, TF over GST control); in the assay with ETV3, 1.34 fold enrichment (6-mer frequency, TF over GST control); with ETV6 it was 1.19 fold enrichment (6-mer frequency, TF over GST control).
